Measurements published in article PMC5540273 (PLoS ONE, 2017).

Legend:
Settings in all cases: concentration: 1 μM, replicates: in singlicate; n = 1
ROCK1 = test system: ROCK1
ROCK2 = test system: ROCK2
ROS1 = test system: ROS1
[1] = test system: RPS6KA4(Kin.Dom.1-N-terminal)
[2] = test system: RPS6KA4(Kin.Dom.2-C-terminal)
[3] = test system: RPS6KA5(Kin.Dom.1-N-terminal)
[4] = test system: RPS6KA5(Kin.Dom.2-C-terminal)
[5] = test system: T1, RSK1(Kin.Dom.1-N-terminal)
T1 construct: gene RPS6KA1

[6] = test system: T2, RSK1(Kin.Dom.2-C-terminal)
T2 construct: gene RPS6KA1

[7] = test system: T3, RSK2(Kin.Dom.1-N-terminal)
T3 construct: gene RPS6KA3

[8] = test system: T4, RSK2(Kin.Dom.2-C-terminal)
T4 construct: gene RPS6KA3

[9] = test system: T5, RSK3(Kin.Dom.1-N-terminal)
T5 construct: gene RPS6KA2

[10] = test system: T6, RSK3(Kin.Dom.2-C-terminal)
T6 construct: gene RPS6KA2

[11] = test system: T7, RSK4(Kin.Dom.1-N-terminal)
T7 construct: gene RPS6KA6

[12] = test system: T8, RSK4(Kin.Dom.2-C-terminal)
T8 construct: gene RPS6KA6

S6K1 = test system: S6K1
SBK1 = test system: SBK1
SGK2 = test system: SGK2
SGK3 = test system: SGK3
SGK = test system: SGK
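Further: KINOMEscan kinase panel screen.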

Compound	%Inh (ROCK1) [%]	%Inh (ROCK2) [%]	%Inh (ROS1) [%]	%Inh [1] [%]	%Inh [2] [%]	%Inh [3] [%]	%Inh [4] [%]	%Inh [5] [%]	%Inh [6] [%]	%Inh [7] [%]	%Inh [8] [%]	%Inh [9] [%]	%Inh [10] [%]	%Inh [11] [%]	%Inh [12] [%]	%Inh (S6K1) [%]	%Inh (SBK1) [%]	%Inh (SGK2) [%]	%Inh (SGK3) [%]	%Inh (SGK) [%]
Cc1ccc(C(=O)Nc2ccc(Nc3ccnc4cc(-c5ccccn5)ccc34)cc2O)cc1.Cl [GW440146]	13	19	16	20	0	16	0	6	0	0	4	6	0	0	1	7	10	0	0	0
Cn1ccc2ncnc(Oc3ccc(Nc4nc5ccccc5[nH]4)cc3)c21	0	0	0	0	0	7	0	0	0	0	0	0	0	0	0	0	0	0	0	0
COc1cc2nccc(Nc3ccc(NC(=O)c4ccc(C)cc4)c(O)c3)c2cc1OC.Cl [GW440132]	0	4	47	11	0	18	0	9	0	7	4	4	0	0	0	0	10	5	0	0
Cc1nnc(-c2ccc3occ(-c4ccc(S(C)=O)cc4)c3c2)[nH]1 (stereo not drawn)	20	0	0	0	11	0	15	9	33	13	5	0	7	0	36	4	0	5	17	1
CCCc1ccc(S(=O)(=O)NC2CCN(c3ccnc(Nc4ccc(F)cc4)n3)C2)cc1 (stereo not drawn) [GSK1379715]	11	0	0	0	0	0	0	7	0	8	20	13	0	0	0	0	5	0	0	0
Cc1cccc(-c2nc(Nc3ccc4[nH]ncc4c3)c3ccccc3n2)n1 [GW857175]	29	52	17	0	33	0	5	15	50	18	23	14	1	35	15	26	5	6	9	25
O=C(Nc1n[nH]c2nc(-c3nccs3)c(Br)cc12)C1CCCC1 [SB-742609]	10	0	0	7	0	0	0	14	0	11	0	0	0	0	1	19	12	0	0	7
Cc1cccc(-c2nc(Nc3ccncc3)c3ccccc3n2)n1 [GW855857]	0	0	0	20	0	0	4	0	8	0	50	0	0	0	9	0	0	0	0	0
O=c1cc(N2CCOCC2)nc2n(Cc3cccc(Cl)c3Cl)ccn12 [GSK2286295]	0	34	7	17	0	11	0	22	0	0	8	0	28	0	1	0	9	14	9	22
COc1cc2ncn(-c3cc(OCC4CCCO4)c(C(N)=O)s3)c2cc1OC (stereo not drawn) [GSK204607]	0	0	8	0	3	9	8	13	0	0	0	9	2	0	22	0	0	0	0	0
Cc1ccccc1-n1cnc2c(N)ncnc21 [SKF-97510]	0	0	0	0	0	0	0	18	93	0	0	0	8	0	18	0	0	0	0	0
COc1cc2ncnc(Nc3ccc4nc(-c5ccccc5)[nH]c4c3)c2cc1OC.Cl [GW282450]	18	30	47	6	0	11	3	0	0	0	27	15	0	1	0	16	20	0	0	0
Nc1nc(-c2nccs2)c(-c2ccnc3ccccc23)s1 [GW693542]	14	18	0	20	0	20	0	20	0	0	88	0	0	0	50	0	9	0	6	0
CC(C)(C)c1ccc(C(=O)Nc2cn3cc(-c4cccnc4)ccc3n2)cc1	0	7	0	15	0	0	6	19	42	17	0	13	36	4	47	11	23	0	13	0
CC(C)(C)c1ccc(C(=O)Nc2cn3cc(Cl)ccc3n2)cc1	0	0	0	7	5	0	0	0	20	26	28	0	23	45	22	0	0	6	0	8
